KB-3-1 tox: KB-3-1 parental cell cytotoxicity; KB-3-1 viability, CellTiter-Glo ATP luminescence, 72 h; Potency, µM (series often up to 46.1 µM), usual class: cytotoxic; 400,000 tested, 1.4% active; AID 1347075; further: on the % scale 0 is the no-effect control and ±100 the full control effect; nearly all actives have a fitted effect of over 60% in size
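KB-3-1 parental drug-naive adenocarcinoma cells in DMEM/10% FBS, incubated 72 h at 37 C with pin-transferred compounds across a concentration series. Viability by CellTiter-Glo luminescence; concentration-response curves fitted after normalization.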
HT1080 IDH1KD tx: HT-1080 IDH1 knockdown cell toxicity (counter line); AID 686971; Potency, µM (titrated, usually from 46.1 µM), inactives show at the top dose activity, negative = toxicity, usual class: cytotoxic; 360,000 tested, 2% active; HT-1080 IDH1 knockdown viability, ATP luminescence, 48 h;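 further: 0% = DMSO wells and -100% = cell-free medium wells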
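CellTiter-Glo luminescence after 48 h compound exposure at 37 degrees C of IDH1-knockdown HT-1080 cells in 5% FBS RPMI. %Activity scaled between DMSO wells and cell-free media wells, with curves fitted and assigned curve classes.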
KB-V1 cytotox: kills drug-selected multidrug resistant KB-V1 cells. KB-V1 MDR cells viability, CellTiter-Glo, 72 h. Potency, µM (series often up to 46.1 µM), hits mostly cytotoxic. 400,000 tested, 3.4% active; further: on the % scale 0 is the no-effect control and ±100 the full control effect; nearly all actives have a fitted effect of over 60% in size
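In this primary screen, KB-V1 cells overexpressing P-gp are incubated with library compounds (lowest to highest concentration) for 72 h at 37 degrees C before a luminescent ATP viability read.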
HT1080NT lethal: kills 2HG-producing HT-1080-NT fibrosarcoma cells; HT-1080-NT fibrosarcoma viability, CellTiter-Glo ATP luminescence, 48 h; 360,000 tested, 1.6% active; Potency, µM (series often up to 46.1 µM), for the others: top-dose activity, negative = less viability, hits mostly cytotoxic; AID 686970;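 further: NT is the 2HG producing partner of a matched IDH1 knockdown line; 0% = DMSO-treated cells and -100% = media-only wells without cells; nearly all actives have a fitted effect of over 55% in size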
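Toxicity toward the 2HG-producing NT line was scored as %Activity, normalised to DMSO and no-cell wells, from CellTiter-Glo luminescence after 48 hours' treatment.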
SW480 rerep: DNA re-replication induction in SW480 cells; SW480 DNA re-replication, Hoechst DNA content imaging, 48 h; 340,000 tested, 1.8% active; AID 624297; Potency, µM (series often up to 46.1 µM), for the others: at the highest dose re-replication activation, most hits filed as activators; further: % of control where 0% means no effect; nearly all actives have a fitted effect of over 55% in size
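Compounds, transferred as 23 nL by pin tool, were incubated with cells for 48 hr; DNA content per nucleus was then quantified by Hoechst staining and fluorescence plate imaging.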
MCF10A rereplic: inducers of DNA re-replication in MCF 10A breast cells; MCF 10A DNA re-replication, Hoechst nuclear intensity, 48 h; 350,000 tested, 2.9% active; Potency, µM (highest dose often 46.1 µM), for the others: at the highest dose activity, positive = re-replication, usual class: activators; further: % of control where 0% means no effect; nearly all actives have a fitted effect of over 50% in size
* hit, by the source's call; i = inactive; ? = inconclusive; . = no result given. Hits are enriched below; roughly 8% of the tested compounds scored in any of these assays. The call rests on the fitted dose curve; in most records, active means well fitted curve in the direction sought with a large enough effect; inconclusive means small, poorly fitted or top-dose-only effect, or another doubt; inactive means no such curve, though single readings can be large; an effect the other way counts as inactive or inconclusive. Potency means the concentration at half of the fitted maximal effect.

SMILES	KB-3-1 tox	HT1080 IDH1KD tx	KB-V1 cytotox	HT1080NT lethal	SW480 rerep	MCF10A rereplic
CCOC(=O)C(Cc1ccnc2ccccc12)=NO	i	-26%	i	15µM*	?	5%
COc1cc(Cl)c(C)cc1NC(=O)CSc1nnc(-c2ccccn2)n1Cc1ccco1	i	4%	2.3µM*	-1%	-1%	17%
Cc1cccc(Nc2n[nH]c(C)c2[N+](=O)[O-])c1	i	-20%	i	-29%	-3%	0%
COc1cc(-c2cc3nc(NC4CCCCC4)ccn3n2)cc(OC)c1OC	i	16µM*	?	18µM*	.	.
COc1ccccc1-c1noc(-c2ccco2)n1	i	-3%	i	-8%	-4%	0%
N#CC1C(=N)Cc2ccccc2-c2ccccc21 (stereo not drawn)	?	16µM*	15µM*	12µM*	16µM*	?
COc1nc(N)nc(NC(=O)c2cccs2)c1N=O	i	18µM*	i	16µM*	5.2µM*	21µM*
O=c1cc(-c2ccccc2)nc(/C=C/c2ccccc2)[nH]1	i	1%	i	4%	?	18µM*
Nc1ccc2oc(-c3ccccc3Cl)cc(=O)c2c1O	7.3µM*	5%	?	5%	-5%	-11%
CC/C(=C\c1ccccc1)c1cccc2oc3ccccc3c12	i	.	i	.	.	.
CCCCC(=O)Nc1nc(C)c(-c2csc(Nc3ccccc3OC)n2)s1	?	-4%	i	-1%	21%	?
Cc1cccc(NC(=O)C2CCN(S(=O)(=O)c3cccc4nsnc34)CC2)n1	i	-20%	i	-4%	-9%	-1%
Cc1ccc(S(=O)(=O)Nc2ccc(S(=O)(=O)NC(C)(C)C)cc2)cc1	?	3%	18µM*	-6%	-2%	0%
COc1ccccc1NC(=O)CCNS(=O)(=O)c1ccc2c(c1)CCN2C(=O)C1CC1	i	.	i	.	.	.
O=C(NCCc1ccccc1)c1ccc2c(c1)N(Cc1c(F)cccc1Cl)C(=O)CS2	i	.	i	.	.	.
Cc1ccc(S(=O)(=O)c2c(C)nn(C(C)(C)C)c2OC(=O)c2ccco2)cc1	i	?	i	23µM*	-1%	13µM*
COC(=O)c1cccc(Nc2c(-c3cc(Br)ccc3O)nc3nc[nH]n23)c1	i	.	?	.	.	.
CCN(C[C@H]1N[C@@](Cc2ccccc2)(C(=O)OC)[C@H]2C(=O)N(Cc3ccccc3)C(=O)[C@@H]12)C(=O)Nc1ccc(Cl)cc1	?	?	?	?	18µM*	?
N=c1c(S(=O)(=O)c2ccccc2)cc2c(=O)n3ccccc3nc2n1CCCN1CCOCC1	i	3%	i	0%	?	-11%
O=C1C(Cc2ccccc2)C(c2ccccc2)N1c1ccccc1 (stereo not drawn)	21µM*	-6%	18µM*	-15%	11%	?
COc1ccc(S(=O)(=O)N(C(C)=O)c2ccc(OC(C)=O)c3ccccc23)cc1[N+](=O)[O-]	?	?	?	21µM*	?	?
CCc1cccc(CC)c1NC(=O)c1c(C)oc2ccc(O)c(CN3CCN(C)CC3)c12	i	.	i	.	.	.
O=C(N/N=C/c1cccnc1)c1cc(Br)ccc1O	i	17%	i	17%	1%	-5%
COc1ccc(C(=O)N/N=C/c2ccc(SC)cc2)cc1	i	15%	i	13%	5.2µM*	6%

High-throughput results from PubChem.
